Screening data (PubChem BioAssay)
In the library only some 5.6% were active in any assay of this set; here they are far more common.
PfM18AAP inh – PfM18AAP inhibitors, malaria aminopeptidase, primary screen, biochemical, QFRET, recombinant enzyme | AID 1822, 2009 | 1.2% of 290,000 active | inhibition, % at 7.35 µM | H-Glu-NHMec fluorogenic cleavage | M18 aspartyl aminopeptidase (Plasmodium falciparum 3D7);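 active means inhibition above the campaign mean inhibition over all tested compounds plus 3 SD, cut at about 28% in these data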
PHOSPHO1 inh – PubChem AID 1565; 1.1% of 290,000 active; inhibition, % at 13.3 µM; Phosphoethanolamine/phosphocholine phosphatase (Homo sapiens), Q8TCT1; recombinant PHOSPHO1, absorbance phosphatase assay; in the data active means inhibition above about 60%
H9c2 protect – cardioprotection against H2O2-induced cell death, primary screen, uHTS, H9c2 cells, ATPLite luminescence; AID 588492, 2011; 0.63% of 360,000 active; protection from H2O2 cell death, % at 20 µM; H9c2 cardiomyocytes, H2O2 injury protection, 2 h;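 active means compounds giving at least 50% protection of heart cells from peroxide-induced death in the single-dose screen, raw or plate-pattern-corrected value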
ALR inh – inhibitors of human ALR sulfhydryl oxidase, primary screen, biochemical, H2O2 detection, HRP-luminol luminescence, single point. AID 485317, 2010. purified ALR, DTT oxidation. FAD-linked sulfhydryl oxidase ALR (Homo sapiens), P55789. inhibition, % (concentration not given with the values). 3.8% of 290,000 active;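 active means mean replicate inhibition above about 79%, with every replicate also reaching it, limit read from the data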
Target sequence (P55789 whole entry, looked up): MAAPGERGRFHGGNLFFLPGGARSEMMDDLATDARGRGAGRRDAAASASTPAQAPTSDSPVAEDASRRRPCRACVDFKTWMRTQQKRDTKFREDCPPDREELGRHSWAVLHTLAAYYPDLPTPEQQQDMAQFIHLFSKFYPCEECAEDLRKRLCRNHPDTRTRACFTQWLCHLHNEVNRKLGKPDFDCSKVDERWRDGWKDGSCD
PfGluPho inh – PfG6PD enzyme inhibitors, primary screen, biochemical, fluorescence intensity, uHTS. PfGluPho enzyme, NADPH resazurin-diaphorase fluorescence. inhibition, % at 20 µM. 0.78% of 350,000 active;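 active means inhibition reaching at least a set limit at 20 µM in the primary screen, cut at about 59% in these data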
Of the large screens only hits and unclear results are named; the others gave an inactive call.

CCOc1ccccc1NC(C)C(=O)NC(=O)NC1CCCCC1 (configuration not stated)	ALR inh 88 (no result: PfM18AAP inh, PHOSPHO1 inh)
CCOC(=O)N1CCC(NC(=O)CSCc2nc(-c3ccc(OC)c(OC)c3)oc2C)CC1	ALR inh 98
Cc1cc(-c2ccccc2)nc2[nH]n(-c3ccccc3)c(=O)c12	ALR inh 99
Sc1nnc(-c2ccc(Cl)cc2)n1Cc1ccccc1	none (no result: PfM18AAP inh, PHOSPHO1 inh, ALR inh)
COc1cc(/C=N/NC(=O)/C(=C/c2ccccc2)CCO)ccc1O	ALR inh 99
Cc1nc(CC(C)C)cc(C(=O)N2CCCC(Nc3ccc(C)c(C)c3)C2)n1 (configuration not stated)	ALR inh inconclusive
COCC(C)N=Cc1c(O)[nH]c2ccccc12 (configuration not stated)	ALR inh 99
C[C@H](NC(=O)c1ccc(C(C)(C)C)cc1)C(=O)N1CCOCC1	none (no result: PfM18AAP inh, PHOSPHO1 inh)
CCC(Sc1nc(-c2ccccc2)c(-c2ccccc2)[nH]1)C(=O)O (configuration not stated)	ALR inh 82
O=C1Nc2ccccc2C(=O)N2CCCCC12 (configuration not stated)	none
O=C(CSc1ccncc1)Nc1ccc(S(=O)(=O)Nc2nccs2)cc1	ALR inh 99
COC(=O)c1ccc(C(=O)N2CCCC(Nc3ccc(F)c(F)c3)C2)cc1 (configuration not stated)	none
O=C(COC(=O)CCc1nc2ccccc2c(=O)[nH]1)NC(c1ccccc1)c1ccccc1	H9c2 protect 59
Cc1cnc(C(=O)Oc2c(C)ccc(C)c2C)cn1	PHOSPHO1 inh 140.9
O=C1N=c2ccccc2=C1c1sc(Nc2cccc(O)c2)nc1O	H9c2 protect 54
N#C/C(=N\Nc1ccccc1)C(=N)N1CCCCC1	ALR inh 99.4
CCCCn1c(N)c(N(CC(C)C)C(=O)Cc2ccc(S(=O)(=O)N3CCOCC3)s2)c(=O)[nH]c1=O	none (no result: PfM18AAP inh, PHOSPHO1 inh, ALR inh)
COc1cc2c(c(NC(C)=O)c1)N(C(C)=O)CCC2	none (no result: PfM18AAP inh, PHOSPHO1 inh, ALR inh)
COc1cc(C(=O)Nc2ccc(O)cc2C(=O)O)ccc1OC(C)=O	ALR inh 87.3
CC(C(=O)Nc1ccc(S(N)(=O)=O)cc1)N1CCc2ccccc21 (configuration not stated)	ALR inh 99
Cc1ccc2nc(N3C(=O)C(O)=C(C(=O)c4ccc(C)o4)C3c3ccc(O)cc3)sc2c1 (configuration not stated)	none (no result: PfM18AAP inh, PHOSPHO1 inh)
N#C/C(C(=O)N1CCCC1)=C1/N=C(N)c2ccccc21	none
O=C(NNc1c2ccccc2nc2ccccc12)c1ccc(O)cc1O	ALR inh 98.3
CCCCn1c(SCC(=O)Nc2cccc(OC)c2)nc2ccc(N3CCOCC3)cc2c1=O	ALR inh 99
O=C(CCC(=O)N1CCOc2ccc(Cl)cc21)NCCCN1CCN(Cc2ccccc2)CC1	none
Cc1ccc(NC(=O)NC2=N/C(=C(/C#N)C(=O)N3CCCC3)c3ccccc32)cc1	H9c2 protect 70.0 (no result: PfM18AAP inh)
COc1cc(/C=N/N2CCN(c3ccc(Cl)cc3)CC2)cc(OC)c1OC(C)=O	none
Nc1ccc2nc(COc3ccccc3)[nH]c2c1	ALR inh 91 (no result: PHOSPHO1 inh)
CCN1CCSc2ccc(C(=O)NCc3cccc(Br)c3)cc21	none
COc1ccc2c(c1OC)C(=O)N1C2SC(C)(C)[C@H]1C(=O)NC(C)C (some centres not stated)	none
COc1ccc2c3c([nH]c2c1)C(C)N(C(C)=O)CC3 (configuration not stated)	ALR inh 97
O=C(NNC(=O)c1ccco1)c1ccco1	none (no result: PfM18AAP inh, PHOSPHO1 inh, ALR inh)
CCCCNC(=S)NNC(=O)c1c(C)nc2ccccn12	PfM18AAP inh 38
CCOC(=O)c1c(-c2ccc(C)o2)csc1NC(=O)CN1CCOCC1	none
c1ccc(COc2ncnc3c2ncn3CCCNCc2cccs2)cc1	none (no result: PfM18AAP inh, PHOSPHO1 inh, ALR inh)
COC(=O)c1ccc(CNc2ccc(C(C)=O)cc2)cc1	none (no result: PfM18AAP inh, PHOSPHO1 inh, ALR inh, PfGluPho inh)
CNc1cnc(-c2ccccc2OC)cn1	none (no result: PfM18AAP inh, PHOSPHO1 inh, ALR inh, PfGluPho inh)
Nc1ccccc1C(=O)N1CCc2ccccc21	none
CC(=O)Oc1ccc(C(=O)c2ccccc2)c(OC(C)=O)c1	ALR inh 98
